# About 610 (0.17%) of roughly 360,000 compounds were called active. Another 2% or so got no clear call; they are omitted. The full list was thinned out, with actives kept by preference. A number with no mark means an inactive call. Cut-off read from the data, not from the text of the source: active = inhibition above about 30%; inconclusive = no clear call, values can overlap the other calls; inactive = below that.
# System: Botulinum neurotoxin type A light chain protease (Clostridium botulinum A str. ATCC 3502)
# Test: blockers of BoNT/A LC substrate cleavage – biochemical, flow cytometry, MLPCN library, primary screen (AID 588499); note: plate controls were buffer without enzyme for full effect and enzyme alone for no effect
# Details: multiplex microsphere protease substrate cleavage, at 10 µM, stronger effect = higher value
row,SMILES,inhibition
1,O=C1OCC2=C1C(c1ccccc1)CC(=O)N2c1cccc(F)c1 (stereo unspecified),-1.3%
2,Nc1nnc(SCC(=O)OCc2ccc(Cl)c(Cl)c2)s1,-0.2%
3,Cc1cc2ccccc2n1CCNC(=O)COc1ccc2ccccc2c1,61.4% (active)
4,Cc1ccc(SCC2=NNC(=O)C2)cc1,0.6%
5,CCOC(=O)C1=C(C)NC2=C(C(=O)CC(C)(C)C2)C1c1ccsc1 (stereo unspecified),1.6%
6,O=c1[nH]snc1-c1c(Cl)cccc1Cl,-0.7%
7,CN1C=CC=C/C1=C1\SC(=S)N(Cc2ccccc2)C1=O,-1.8%
8,CCCCNC(=O)C[C@@H]1C[C@@]2(C(=O)OCC)CCC=C2N(Cc2ccco2)C1=O,0.2%
9,CC(C(=O)Nc1ccc(O)c(C(=O)O)c1)N1C(=O)/C(=C/c2cccs2)SC1=S (stereo unspecified),2%
10,O=C(NCc1ccccc1)C1c2ccccc2OCC(=O)N1C1CC1 (stereo unspecified),0%
11,CCOC(=O)c1cc2c(=O)n3ccccc3nc2n(CC(C)C)c1=NC(=O)c1c(-c2c(F)cccc2Cl)noc1C,60.3% (active)
12,Cc1cccc(N(CC(=O)Nc2ccc(-c3nc4ccc(C)cc4s3)cc2)S(C)(=O)=O)c1,-0.9%
13,COc1ccc(COC[C@H](CC(C)C)N2CCN(C(=O)c3cccc(C(F)(F)F)c3)CCC2=O)cc1,0.7%
14,CC1=CCC2C(=O)N(c3cccc(C(=O)NC(C)c4ccccc4)c3)C(=O)C2C1 (stereo unspecified),-3.1%
15,CCC(=O)N(C)C(c1ccccc1Cl)c1nnnn1-c1c(C)cccc1C (stereo unspecified),-0.4%
16,CC(C)C[C@@H](COCc1ccc(Cl)cc1)N1CCN(C(=O)c2ccc(Cl)cc2Cl)CCC1=O,-0.6%
17,COc1ccc([C@H]2N[C@]3(CCCN(Cc4ccco4)C3=O)[C@H]3C(=O)N(C)C(=O)[C@@H]23)cc1,-0.4%
18,CCN(CC)C(=O)Oc1ccc(Br)cc1C(=O)Nc1ccc(F)c(Cl)c1,-0.8%
19,CSCC[C@H](NC(=O)NCCc1ccc(F)cc1)C(=O)O,0%
20,O=C(/C=C(O)/C=C/c1ccc(O)cc1)/C=C/c1ccc(O)cc1,38.1% (active)
21,Cc1ccc(N(C(=O)c2ccc(CN3CCOCC3)o2)C(C(=O)NCCC(C)C)c2cccs2)c(C)c1 (stereo unspecified),-1%
22,COc1ccc(NC(=O)c2cn(CCC#N)nc2-c2ccc([N+](=O)[O-])cc2)cc1,-1.1%
23,CC(=O)Nc1cccc(Nc2ccc(C#N)cc2)c1,0%
24,Cc1c(Cl)cccc1NC(=S)NCc1ccc2c(c1)OCO2,-1.1%
25,CCc1nnc(NC(=O)CSc2nc3ccccc3c(=O)n2CCCOC)s1,0.5%
26,Cc1cc(C(C)(C)C)oc1C(=O)N(CC(=O)NC1CCCC1)Cc1ccc(Cl)cc1,-0.3%
